Reference: the supplement of paper PMC6555819

Tests used:
Experiment in all cases: PBM binding z-score (relative to random genomic background probes); higher = stronger binding; sequences stand for … in GC…GCGATTGACAGCGTAGAATGAAGG
[1] = test system: FXR:RXRa (NR concentration 270 nM, RXRa partner concentration 90 nM)
How it was run: (§1)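 Scanned fluorescence from custom Agilent 4×180K protein-binding microarrays was regression-normalized. Binding z-scores use random background probes as reference. Ligand-free nuclear receptor dimers were incubated on the arrays for 1 h and detected with antibodies against each partner (one per run).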

[2] = test system: LXRa:RXRa (NR concentration 270 nM, RXRa partner concentration 90 nM)
How it was run: as §1

[3] = test system: LXRa homodimer (NR concentration 270 nM)
How it was run: as §1

[4] = test system: LXRb:RXRa (NR concentration 270 nM, RXRa partner concentration 90 nM)
How it was run: as §1

[5] = test system: LXRb homodimer (NR concentration 270 nM)
How it was run: as §1

[6] = test system: PPARa:RXRa (NR concentration 270 nM, RXRa partner concentration 90 nM)
How it was run: as §1

[7] = test system: PPARg:RXRa (NR concentration 180 nM, RXRa partner concentration 90 nM)
How it was run: as §1

[8] = test system: PPARg:RXRa 270nM:90nM, anti-RXR (NR concentration 270 nM, RXRa partner concentration 90 nM)
How it was run: as §1

[9] = test system: PPARg:RXRa 30nM:10nM, anti-RXR (NR concentration 30 nM, RXRa partner concentration 10 nM)
How it was run: as §1

[10] = test system: PPARg:RXRa 90nM:30nM, anti-RXR (NR concentration 90 nM, RXRa partner concentration 30 nM)
How it was run: as §1

[11] = test system: PPARg:RXRa DBDmut IVT, anti-RXR (DBD mutation: RXRa K156A/R161A, NR concentration 270 nM, RXRa partner concentration 90 nM)
How it was run: as §1

[12] = test system: PPARg:RXRa IVT, anti-PPARg (NR concentration 270 nM, RXRa partner concentration 90 nM)
How it was run: as §1

[13] = test system: PPARg DBDmut:RXRa IVT, anti-PPARg (DBD mutation: PPARg1 K132A/R137A, NR concentration 270 nM, RXRa partner concentration 90 nM)
How it was run: as §1

[14] = test system: PPARg DBDmut IVT, anti-PPARg (DBD mutation: PPARg1 K132A/R137A, NR concentration 270 nM)
How it was run: as §1

[15] = test system: PPARg homodimer (NR concentration 180 nM)
How it was run: as §1

[16] = test system: PXR:RXRa (NR concentration 270 nM, RXRa partner concentration 90 nM)
How it was run: as §1

[17] = test system: PXR homodimer (NR concentration 270 nM)
How it was run: as §1

[18] = test system: RARa:RXR (NR concentration 270 nM, RXRa partner concentration 90 nM)
How it was run: as §1

[19] = test system: RARa homodimer (NR concentration 270 nM)
How it was run: as §1

[20] = test system: RARb:RXRa (NR concentration 270 nM, RXRa partner concentration 90 nM)
How it was run: as §1

| Sequence | PBM binding z-score [1] | PBM binding z-score [2] | PBM binding z-score [3] | PBM binding z-score [4] | PBM binding z-score [5] | PBM binding z-score [6] | PBM binding z-score [7] | PBM binding z-score [8] | PBM binding z-score [9] | PBM binding z-score [10] | PBM binding z-score [11] | PBM binding z-score [12] | PBM binding z-score [13] | PBM binding z-score [14] | PBM binding z-score [15] | PBM binding z-score [16] | PBM binding z-score [17] | PBM binding z-score [18] | PBM binding z-score [19] | PBM binding z-score [20] |
| --- | --- | --- | --- | --- | --- | --- | --- | --- | --- | --- | --- | --- | --- | --- | --- | --- | --- | --- | --- | --- |
| CCTAATGGGCCATTCAGAGGTCATTGATCATATG | 2.75 | 4.67 | 6.94 | 4.05 | 1.04 | 3.68 | 1.37 | 2.27 | 0.458 | 1.54 | 2.5 | 2.39 | 0.168 | 0.266 | 2.02 | 4.59 | 1.84 | 4.39 | 0.847 | 3.27 |
| CAAACTAGGTCAAGAGGTCAATGTCCGCTTCCCG | 6.4 | 6.19 | 5.74 | 4.72 | 1.58 | 6.11 | 9.5 | 7.94 | 6.68 | 8 | 8.38 | 8.12 | 2.46 | 0.644 | 3.95 | 5.63 | 1.52 | 6.79 | 2.12 | 5.3 |
| GCTAGTTGGTCAGTAAAAGGACACACACCGGTCG | -0.0634 | -0.0918 | 0.213 | -0.44 | -0.0401 | -0.104 | 0.654 | 0.282 | -0.0614 | -0.0124 | 0.16 | 0.5 | 0.0692 | -0.305 | 0.811 | -0.134 | 0.246 | 0.153 | 0.849 | 1.61 |
| TCATATAGGTAAACAGGTGAAAGGCCGTAAGTTA | 1.02 | 0.944 | 0.383 | 0.971 | 0.244 | 3.2 | 5.16 | 4.67 | 4.73 | 5.29 | 4.71 | 4.59 | 1.06 | 1.36 | 1.42 | 0.956 | 0.656 | 1.37 | 1.25 | 0.989 |
| TTACCAAGGTGAAAGGTCGTTCATGCACGCCTTG | 3.83 | 3.72 | 0.593 | 3.18 | -0.344 | 5.32 | 8.83 | 8.22 | 8.68 | 8.9 | 2.97 | 5.04 | 0.222 | 0.115 | 1.16 | 3.93 | 0.838 | 5.63 | 0.139 | 3.06 |
| CATACAGGGTCAGCTAGGGCAGAGTAGGGACGGC | 4.71 | 3.1 | -0.0929 | 2.23 | 0.47 | 4.21 | 3.23 | 3.05 | 0.549 | 1.75 | 1.09 | 2.7 | 1.4 | -0.307 | 2.1 | 2.54 | 0.343 | 3.11 | 0.618 | 4.28 |
| ATCTCTAGGTAAGACTCAGCTCAGTGAAGAACGC | 0.197 | 0.324 | 0.483 | -0.157 | 0.984 | -0.198 | 0.0541 | -0.171 | 0.317 | 0.109 | 1.68 | 1.02 | 0.287 | 1.14 | 0.51 | -0.0635 | 0.232 | -0.0237 | 0.868 | -0.0169 |
| CCTTACGGGTCACTGACAGGGTATAGCATTTGGA | 4.47 | 3.35 | 0.0232 | 2.72 | -0.363 | 4.64 | 3.98 | 4.07 | 1.2 | 2.69 | 2.63 | 3.31 | 0.282 | 0.192 | 1.91 | 2.87 | -0.101 | 3.64 | 0.315 | 3.73 |
| CCTACTGGGCCGCGAAAGGTCATTGATTCAGTGA | 3.37 | 4.49 | 3.63 | 3.85 | 0.0149 | 4.35 | 1.94 | 3.69 | 0.701 | 2.76 | 2.81 | 3.04 | -1.14 | -0.345 | 3.03 | 5.13 | 1.47 | 5.27 | 0.0232 | 3.81 |
| ATCGAAAGGTCGGAGGTGAGTATACCCACCCGAA | 2.56 | 2.13 | -0.237 | 1.67 | 0.308 | 3.57 | 2.78 | 3.13 | 1.04 | 2.13 | -0.278 | 1.78 | 1.11 | 0.559 | 1.66 | 1.87 | 0.241 | 2.79 | 0.0274 | 3.28 |
| CCTCGGAGGACAACAGGAGGTGAGAGCTGCCAGA | -0.0702 | -0.357 | -0.536 | -0.619 | -0.875 | -0.108 | 0.133 | -0.73 | -0.83 | -0.93 | 0.262 | 0.245 | -1.46 | -1.64 | -0.411 | -0.513 | -0.0477 | -0.183 | -0.132 | 1.13 |
| CGAACTAGGTCATCAAGGACAGTGAATACATTGA | 3.45 | 2.23 | 0.477 | 1.76 | -0.245 | 4.53 | 7.15 | 6.3 | 3.43 | 5.6 | 8.23 | 8.64 | 1.85 | 1.55 | 1.45 | 2 | 1.45 | 2.13 | 0.127 | 3.88 |
| CCTGCTAGGTCAATCGTCAGCTAAAGCAGCTCGC | 3.35 | 2.19 | -0.244 | 1.57 | 0.108 | 2.85 | 1.39 | 2.18 | -0.19 | 1.39 | 4.52 | 3.19 | -0.719 | -1.31 | 0.995 | 0.842 | -0.551 | 1.58 | -0.666 | 3.63 |
| GCGACTGGGGCAGCAGCAGGTTACCATAACTTAA | -0.536 | -0.657 | -0.621 | -0.287 | -1.12 | 0.405 | 0.4 | -0.0757 | -0.451 | -0.719 | 3.5 | 2.23 | -1.15 | -0.983 | -0.687 | -0.502 | -0.939 | -0.19 | -0.8 | 0.608 |
| CAAACTAGGTCAAGAGATCAAAGTCCGCTTCCCG | 3.4 | 2.88 | 0.62 | 1.95 | 0.064 | 5.17 | 8.04 | 6.89 | 4.87 | 6.68 | 8.62 | 8.28 | 2.03 | 2.4 | 2.15 | 1.51 | 0.0869 | 2.57 | 0.821 | 3.92 |
